Among all 5,500 compounds or so, about 2,000 (36%) were called active. Inconclusive results (about 18%) are left out. Cut-off read from the data, not from the text of the source: active = normalized growth mostly below about 0.91 (no sharp cut-off); inconclusive = no clear call, values can overlap the other calls; inactive = mostly above about 0.92. Some of the results follow.
Assay: chemical genetic growth profiling, strain panel (AID 1159580);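 note: tested at 20 µM; growth read once vehicle control cultures reached saturation at 30 °C; 1 = growth at the plate median or of vehicle wells; lower values mean less growth of the strain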
Details: growth OD

Measured: normalized growth

CC1=C2C(=CO[C@H](C)[C@H]2C)C(=O)C(C(=O)O)=C1O
inactive: S. cerevisiae deletion strains, locus YKL009W, strain mrt4, hits give low values 0.936 | S. cerevisiae deletion strains, locus YKL068W, hits give low values 0.972 | S. cerevisiae deletion strains, locus YKL085W, strain MDH1 (second series), hits give low values 0.943 | S. cerevisiae deletion strains, locus YKL085W, strain MDH1, hits give low values 0.943 | S. cerevisiae deletion strains, locus YKL160W, strain elf1, hits give low values 0.95 | S. cerevisiae deletion strains, locus YKL190W, strain CNB1, hits give low values 0.979 | S. cerevisiae deletion strains, locus YKR001C, strain vps1, hits give low values 1 | S. cerevisiae deletion strains, locus YKR026C, strain gcn3, hits give low values 0.979 | S. cerevisiae deletion strains, locus YKR091W, strain srl3, hits give low values 0.986 | S. cerevisiae deletion strains, locus YLL001W, strain dnm1, hits give low values 1 | S. cerevisiae deletion strains, locus YLL026W, hits give low values 0.976 | S. cerevisiae deletion strains, locus YLL041C, strain sdh2, hits give low values 0.98 | S. cerevisiae deletion strains, locus YLR027C, strain aat2, hits give low values 0.981 | S. cerevisiae deletion strains, locus YLR039C, strain RIC1, hits give low values 0.92 | S. cerevisiae deletion strains, locus YLR058C, strain SHM2, hits give low values 0.985 | S. cerevisiae deletion strains, locus YLR102C, strain apc9, hits give low values 0.979 | S. cerevisiae deletion strains, locus YLR221C, strain rsa3, hits give low values 0.971 | S. cerevisiae deletion strains, locus YLR258W, strain gsy2, hits give low values 0.96 | S. cerevisiae deletion strains, locus YLR262C, strain YPT6 (second series), hits give low values 0.891 | S. cerevisiae deletion strains, locus YLR262C, strain YPT6, hits give low values 0.918 | S. cerevisiae deletion strains, locus YLR268W, strain sec22, hits give low values 0.974 | S. cerevisiae deletion strains, locus YLR320W, strain mms22, hits give low values 0.94 | S. cerevisiae deletion strains, locus YLR330W, strain CHS5, hits give low values 0.98 | S. cerevisiae deletion strains, locus YLR342W, strain FKS1 (second series), hits give low values 0.931 | S. cerevisiae deletion strains, locus YLR342W, strain FKS1, hits give low values 0.954 | S. cerevisiae deletion strains, locus YLR357W, strain rsc2, hits give low values 1.01 | S. cerevisiae deletion strains, locus YLR370C, strain arc18, hits give low values 0.972 | S. cerevisiae deletion strains, locus YLR371W, strain rom2, hits give low values 1.01 | S. cerevisiae deletion strains, locus YLR384C, strain iki3, hits give low values 0.979 | S. cerevisiae deletion strains, locus YLR418C, strain cdc73, hits give low values 0.95 | S. cerevisiae deletion strains, locus YML016C, strain PPZ1, hits give low values 0.976 | S. cerevisiae deletion strains, locus YML032C, strain rad52, hits give low values 0.984 | S. cerevisiae deletion strains, locus YML120C, strain ndi1, hits give low values 0.975 | S. cerevisiae deletion strains, locus YML124C, strain tub3, hits give low values 0.964 | S. cerevisiae deletion strains, locus YMR058W, strain fet3, hits give low values 1 | S. cerevisiae deletion strains, locus YMR078C, strain ctf18, hits give low values 0.984 | S. cerevisiae deletion strains, locus YMR125W, strain sto1, hits give low values 0.996 | S. cerevisiae deletion strains, locus YMR129W, hits give low values 0.973 | S. cerevisiae deletion strains, locus YMR205C, strain PFK2, hits give low values 0.937 | S. cerevisiae deletion strains, locus YMR223W, strain ubp8, hits give low values 0.997 | S. cerevisiae deletion strains, locus YMR231W, strain pep5, hits give low values 0.981 | S. cerevisiae deletion strains, locus YMR307W, strain GAS1, hits give low values 0.85 | S. cerevisiae deletion strains, locus YNL067W, strain RPL9B, hits give low values 0.997 | S. cerevisiae deletion strains, locus YNL071W, strain lat1, hits give low values 0.981 | S. cerevisiae deletion strains, locus YNL128W, strain TEP1, hits give low values 1.01 | S. cerevisiae deletion strains, locus YNL153C, strain GIM3, hits give low values 0.988 | S. cerevisiae deletion strains, locus YNL209W, strain ssb2, hits give low values 0.977 | S. cerevisiae deletion strains, locus YNL233W, strain BNI4, hits give low values 1 | S. cerevisiae deletion strains, locus YNL248C, strain rpa49, hits give low values 1.01 | S. cerevisiae deletion strains, locus YNL250W, strain rad50, hits give low values 0.979 | S. cerevisiae deletion strains, locus YNL271C, strain bni1, hits give low values 0.978 | S. cerevisiae deletion strains, locus YNL298W, strain CLA4, hits give low values 0.956 | S. cerevisiae deletion strains, locus YNL307C, strain MCK1, hits give low values 0.985 | S. cerevisiae deletion strains, locus YNL322C, strain KRE1 (second series), hits give low values 0.965 | S. cerevisiae deletion strains, locus YNL322C, strain KRE1, hits give low values 0.968 | S. cerevisiae deletion strains, locus YNR049C, strain mso1, hits give low values 0.988 | S. cerevisiae deletion strains, locus YNR052C, strain pop2, hits give low values 0.997 | S. cerevisiae deletion strains, locus YOL012C, strain htz1 1.44 | S. cerevisiae deletion strains, locus YOL147C, strain pex11, hits give low values 0.977 | S. cerevisiae deletion strains, locus YOR001W, strain rrp6, hits give low values 0.972 | S. cerevisiae deletion strains, locus YOR061W, strain CKA2, hits give low values 0.983 | S. cerevisiae deletion strains, locus YOR069W, strain VPS5, hits give low values 0.973 | S. cerevisiae deletion strains, locus YOR070C, strain gyp1, hits give low values 0.974 | S. cerevisiae deletion strains, locus YOR080W, strain dia2, hits give low values 0.972 | S. cerevisiae deletion strains, locus YOR083W, strain WHI5, hits give low values 1 | S. cerevisiae deletion strains, locus YOR106W, strain vam3, hits give low values 1 | S. cerevisiae deletion strains, locus YOR136W, strain idh2, hits give low values 0.985 | S. cerevisiae deletion strains, locus YOR144C, strain elg1, hits give low values 0.981 | S. cerevisiae deletion strains, locus YOR184W, strain ser1, hits give low values 0.989 | S. cerevisiae deletion strains, locus YOR265W, strain rbl2, hits give low values 0.967 | S. cerevisiae deletion strains, locus YOR270C, strain vph1, hits give low values 1 | S. cerevisiae deletion strains, locus YOR290C, strain snf2, hits give low values 0.969 | S. cerevisiae deletion strains, locus YOR316C, strain cot1, hits give low values 0.972 | S. cerevisiae deletion strains, locus YPL051W, strain arl3, hits give low values 0.967 | S. cerevisiae deletion strains, locus YPL078C, strain atp4, hits give low values 0.993 | S. cerevisiae deletion strains, locus YPL106C, strain sse1, hits give low values 0.933 | S. cerevisiae deletion strains, locus YPL240C, strain hsp82, hits give low values 0.978 | S. cerevisiae deletion strains, locus YPL241C, strain CIN2, hits give low values 0.971 | S. cerevisiae deletion strains, locus YPL256C, strain CLN2, hits give low values 0.838 | S. cerevisiae deletion strains, locus YPR119W, strain clb2, hits give low values 0.965 | S. cerevisiae deletion strains, locus YPR141C, strain kar3, hits give low values 0.957 | S. cerevisiae deletion strains, locus YPR163C, strain tif3, hits give low values 1.01 | S. cerevisiae deletion strains, locus YPR167C, strain met16, hits give low values 0.987 | S. cerevisiae deletion strains, strain wtn01, hits give low values 0.956 | S. cerevisiae strains, strain wild type, hits give low values 0.974
active: S. cerevisiae deletion strains, locus YJR066W, strain TOR1, hits give low values 0.799 | S. cerevisiae deletion strains, locus YLR113W, strain HOG1, hits give low values 0.709 | S. cerevisiae deletion strains, locus YNL183C, strain NPR1, hits give low values 0.82 | S. cerevisiae deletion strains, locus YOR231W, strain MKK1, hits give low values 0.809
